For experiment [1], the system named is turtle Thyroid Hormone Receptor, alpha (TRa), gene 101949057. The experiment can be described thus: ATG_trTRa_XSP2: Attagene TRANS-FACTORIAL Multi-Species (XSP1) HepG2 Assay for turtle Thyroid Hormone Receptor, alpha (TRa) (AID 2283834).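 Further: hits raise reporter mRNA over the DMSO baseline so AC50 marks activators.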 The essentials: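 Transfection of HepG2 with multiple reporter transcription units, then chemical dosing for 24 h. Total RNA was reverse-transcribed, reporter sequences PCR-amplified and FAM-labelled, then sized by capillary electrophoresis. DMSO served as baseline.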

The target in experiment [2] is zebrafish Thyroid Hormone Receptor beta (TRb), thrb (gene 30607) (UniProt Q9PVE4). In words: ATG_zfTRb_XSP2: Attagene TRANS-FACTORIAL Multi-Species (XSP1) HepG2 Assay for zebrafish Thyroid Hormone Receptor beta (TRb) (AID 2283836). The essentials:
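Transfect HepG2 with multiple reporter transcription units, dose chemical, incubate 24 h. Isolate RNA, reverse-transcribe, amplify and fluorescently label reporter sequences, digest with HpaI, then resolve by capillary electrophoresis. Positive direction fitted against DMSO.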

Experiment [3] is described as follows: ATG_XTT_Cytotoxicity_XSP2: Cytotoxicity Assessment in the Attagene TRANS-FACTORIAL Multi-Species (XSP2) HepG2 Assay (AID 2283837). The essentials: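 XTT-based cell number read-out in human HepG2 liver cells carrying transfected reporter units, measured 24 h after chemical dosing. Activity is signal loss versus DMSO baseline.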
Experiment [4] concerns the target human Thyroid hormone Receptor alpha (TRa), THRA (gene 7067) (UniProt P10827). The experiment can be described thus: ATG_hTRa_XSP2: Attagene TRANS-FACTORIAL Multi-Species (XSP2) HepG2 Assay for human Thyroid hormone Receptor alpha (TRa) (AID 2283838). The essentials:
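Reporter transcripts were read by RT-PCR with fluorescent primer extension, HpaI digestion and capillary electrophoresis. These came from HepG2 cells carrying multiplexed TRa-Gal4 TRANS constructs, harvested 24 hours after dosing. The medium also held 6-alpha-fluorotestosterone (3 nM) and norgestrel (1.5 nM), and increases were fitted against DMSO.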

The target of experiment [5] is frog Thyroid hormone Receptor alpha (TRa), thra-a (gene 397942) (UniProt P15204). In words: ATG_frTRa_XSP2: Attagene TRANS-FACTORIAL Multi-Species (XSP2) HepG2 Assay for frog Thyroid hormone Receptor alpha (TRa) (AID 2283839).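 On AC50: AC50 reflects induction of frog TRa-driven reporter mRNA above DMSO baseline.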 Summed up: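 Transfect HepG2 with multiple reporter units (GAL4-UAS), dose chemical, incubate 24 h. Isolate RNA, reverse-transcribe, PCR-amplify reporter, label with 6-FAM by primer extension, digest with HpaI, run capillary electrophoresis; induction scored against DMSO.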
frog Thyroid hormone Receptor alpha (TRa), thra-a (gene 397942), sequence (P15204 whole entry, looked up, the tested form may be a part): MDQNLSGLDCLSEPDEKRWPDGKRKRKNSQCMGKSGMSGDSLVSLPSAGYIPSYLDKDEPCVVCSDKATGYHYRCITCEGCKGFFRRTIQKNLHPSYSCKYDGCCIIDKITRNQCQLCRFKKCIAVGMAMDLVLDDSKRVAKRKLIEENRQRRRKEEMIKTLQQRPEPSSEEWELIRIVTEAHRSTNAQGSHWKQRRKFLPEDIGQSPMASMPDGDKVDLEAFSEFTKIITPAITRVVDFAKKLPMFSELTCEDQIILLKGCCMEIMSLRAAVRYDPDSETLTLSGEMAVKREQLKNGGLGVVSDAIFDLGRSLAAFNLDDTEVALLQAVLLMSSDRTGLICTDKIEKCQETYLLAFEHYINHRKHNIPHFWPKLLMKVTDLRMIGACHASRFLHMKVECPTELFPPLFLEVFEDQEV

The target of experiment [6] is human Thyroid hormone Receptor beta (TRb), THRB (gene 7068) (UniProt P10828). The experiment can be described thus: ATG_hTRb_XSP2: Attagene TRANS-FACTORIAL Multi-Species (XSP2) HepG2 Assay for human Thyroid hormone Receptor beta (TRb) (AID 2283840).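 Further: actives raise reporter mRNA so potency reflects agonist-like gain of signal.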 Summed up:
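Transient transfection of human HepG2 with multi-species NR-Gal4/GAL4-UAS reporter constructs; 24 h compound treatment; RNA isolation, reverse transcription, PCR and HpaI digest; capillary electrophoresis of labeled fragments; activity fitted upward versus DMSO.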

Experiment [7] concerns Sodium/Iodide Symporter (NIS), SLC5A5 (gene 6528). In words: CPHEA_Stoker_NIS_Inhibition_RAIU: CPHEA's Radioactive Iodide Uptake (RAIU) Assay for Sodium/Iodide Symporter (NIS) Inhibition, Stoker and Laws Labs (AID 2283841). The essentials: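 Iodide uptake through human NIS is measured in an engineered HEK293T line. Cells take up 125I (329pM final) for 2 hours at room temperature alongside chemicals at 0.001–100uM. Retained radioactivity is counted, and the signal is expressed against DMSO controls.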

Experiment [8] can be described thus: CPHEA_Stoker_NIS_Cytotoxicity: Cytotoxicity Assessment for CPHEA's Radioactive Iodide Uptake (RAIU) Assay for Sodium/Iodide Symporter (NIS) Inhibition, Stoker and Laws Labs (AID 2283897). The essentials: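 ATP luminescence (Cell Titer Glo) measured viability, with loss of signal normalized to DMSO controls. Cells: hNIS-HEK293T-EPA, seeded 40 hours prior. Dosing: 0.001–100uM, 2 hours, room temperature, uptake buffer pH 7.4.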

Experiment [9] is described as follows: ATG_M_61_XSP2: Attagene TRANS-FACTORIAL Multi-Species (XSP2) HepG2 Assay for M61 Transcription Factor (Internal Marker) (AID 2283835; active means hit-call score of the fitted dose curve at least 0.9, where 1 is the maximum; inactive means score below 0.9;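 further: reporter mRNA of an internal background marker read by RT-PCR and capillary electrophoresis; active means a rise in signal above the DMSO baseline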). Summed up:
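Signal was mRNA induction detected as fluorescence after RT-PCR and capillary electrophoresis, analysed in the gain direction with DMSO as baseline. HepG2 cells transiently carrying reporter constructs received chemicals for 24 h.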

Experiment [10] can be described thus: CEETOX_H295R_11DCORT_noMTC: CeeTox H295R High-throughput Steroidogenesis Assay for 11-Deoxycortisol (11DCORT), maximum tolerated concentration (MTC) filtered results only (AID 2283911; active means hit-call score of the fitted dose curve at least 0.9, where 1 is the maximum; inactive means score below 0.9). The settings on record: actives raise or lower the signal. Summed up: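 Steroidogenesis was stimulated in H295R cells with 10 uM forskolin for 48 h before a 48 h chemical exposure. Secreted 11-deoxycortisol was measured by tandem mass spectrometry and fitted bidirectionally against DMSO controls.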

“And” between values parts separate entries of the source, which are not always exact repeats. Equal values may be shown once. Results filed as inconclusive are left out. A structure can be active in one record and inactive in another. The source made the active and inactive calls. How the source made its calls, unless noted: active means hit-call score of the fitted dose curve at least 0.9, where 1 is the maximum; inconclusive means response in the unintended direction; inactive means score below 0.9.

As usually defined, the AC50 is the concentration at which the activity in the assay is half-maximal.

zebrafish Thyroid Hormone Receptor beta (TRb), thrb (gene 30607), sequence (Q9PVE4 whole entry, looked up): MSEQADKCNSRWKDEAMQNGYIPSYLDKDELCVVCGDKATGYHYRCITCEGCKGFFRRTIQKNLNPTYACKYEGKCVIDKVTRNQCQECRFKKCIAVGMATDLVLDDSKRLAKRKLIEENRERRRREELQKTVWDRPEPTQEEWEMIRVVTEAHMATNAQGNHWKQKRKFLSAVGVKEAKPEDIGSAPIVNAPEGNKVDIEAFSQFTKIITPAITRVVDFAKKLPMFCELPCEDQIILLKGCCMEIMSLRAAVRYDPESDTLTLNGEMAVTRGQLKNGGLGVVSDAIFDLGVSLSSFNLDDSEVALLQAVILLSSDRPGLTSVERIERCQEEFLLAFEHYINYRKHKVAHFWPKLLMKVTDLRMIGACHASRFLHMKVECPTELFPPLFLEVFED
human Thyroid hormone Receptor alpha (TRa), THRA (gene 7067), sequence (P10827 whole entry, looked up, the tested form may be a part): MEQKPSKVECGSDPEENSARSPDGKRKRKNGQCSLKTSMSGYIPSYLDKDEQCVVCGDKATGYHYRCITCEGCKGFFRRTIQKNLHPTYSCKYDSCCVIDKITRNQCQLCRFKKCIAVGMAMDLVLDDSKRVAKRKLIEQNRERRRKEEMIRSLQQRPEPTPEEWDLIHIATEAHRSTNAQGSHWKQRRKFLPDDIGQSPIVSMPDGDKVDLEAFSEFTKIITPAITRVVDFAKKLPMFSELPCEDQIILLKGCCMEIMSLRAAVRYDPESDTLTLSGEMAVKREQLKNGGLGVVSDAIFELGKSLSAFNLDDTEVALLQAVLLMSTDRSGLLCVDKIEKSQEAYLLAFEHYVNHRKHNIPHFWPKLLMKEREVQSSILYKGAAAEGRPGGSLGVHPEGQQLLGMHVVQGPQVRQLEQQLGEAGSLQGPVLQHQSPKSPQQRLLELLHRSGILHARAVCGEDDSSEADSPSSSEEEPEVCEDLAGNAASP
human Thyroid hormone Receptor beta (TRb), THRB (gene 7068), sequence (P10828 whole entry, looked up, the tested form may be a part): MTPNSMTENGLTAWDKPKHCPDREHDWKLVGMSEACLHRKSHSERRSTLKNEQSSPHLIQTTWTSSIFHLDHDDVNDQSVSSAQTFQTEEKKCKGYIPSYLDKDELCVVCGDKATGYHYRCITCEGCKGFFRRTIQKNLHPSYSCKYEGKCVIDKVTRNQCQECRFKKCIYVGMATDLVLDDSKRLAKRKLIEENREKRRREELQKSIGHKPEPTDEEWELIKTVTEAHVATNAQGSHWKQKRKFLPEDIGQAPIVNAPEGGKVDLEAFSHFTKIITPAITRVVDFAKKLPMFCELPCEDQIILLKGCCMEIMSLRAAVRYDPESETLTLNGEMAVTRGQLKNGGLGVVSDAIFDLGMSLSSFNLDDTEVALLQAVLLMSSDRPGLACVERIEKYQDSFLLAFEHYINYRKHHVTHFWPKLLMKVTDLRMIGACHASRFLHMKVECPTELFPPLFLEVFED

In the case of `O=c1cc(-c2ccc(O)cc2)oc2cc(O)cc(O)c12`, the AC50 was 26.7 µM (active) in experiment [1]; 6.26 µM (active) in experiment [4]; 39.2 µM (active) and 44.6 µM (active) in [5]; 7.81 µM (active) in [6]. Moreover, the result in experiment [1], in experiment [2], in [3], in experiment [4], in [6] and in experiment [7] was inactive. In addition, in experiment [8], the result was inactive.

For the molecule `O=C(O)C(F)(F)OC(F)(F)C(F)(F)OC(F)(F)C(F)(F)C(F)(F)C(F)(F)F`, the result in experiment [7] was inactive.

Take `CCCCCCCCOC(=O)c1ccc(O)cc1`: the result in experiment [1], in experiment [9], in experiment [2], in experiment [4], in experiment [5] and in [6] was inactive. Also, the AC50 in experiment [3] was 41.3 µM (active).

For `CCCCCC1CCC(=O)O1` (stereo not drawn), the result in experiment [7] and in [8] was inactive.

Regarding `CCCCCCCCCCCCOCCOS(=O)(=O)O`, the AC50 in [7] was 9.92 µM (active). For the same molecule, in experiment [8], the outcome was inactive.

Consider `[Na+]`, for which the AC50 in [7] is 5.73 µM (active). Besides, the outcome in experiment [8] was inactive.

With `C=C(C)C(=O)OCCC(F)(F)C(F)(F)C(F)(F)C(F)(F)C(F)(F)C(F)(F)C(F)(F)C(F)(F)F`, in experiment [7], the result was inactive.

Turning to `CCCCCCCCCCOC(=O)c1ccccc1C(=O)OCCCCCCCC`, in [10], the AC50 is 45.7 µM (active).

Turning to `CC(=O)N(C)C`, the result in [7] was inactive.

With `CC(=O)OC(C)(C)C`, the result in experiment [7] and in experiment [8] was inactive.

Consider `CCCCCCCCCO`, for which the outcome in experiment [7] and in [8] was inactive.

In the case of `CCCCCCCCCOS(=O)(=O)O`, the result in [8] was inactive.

The values above are taken from PubChem BioAssay (EPA / NIEHS).
